# Assay outcomes (PubChem)
# SRC3 inh = human NCOA3 inhibition; actives 0.17% (n = 360,000); HEK293 GAL4-SRC3 luciferase reporter, luminescence; AID 588352; inhibition, % at 3.6 µM; Q9Y6Q9;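 active = inhibition above a per-campaign cutoff, the mean of all compounds plus 3 SD, cut at about 60% in these data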;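 also: higher means less SRC3-driven luciferase light from the GAL4 reporter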
# Gli-Sufu antag = antagonists of Gli-Sufu signaling | actives 0.74% (n = 340,000) | AID 588413 | inhibition, % at 5 µM | Sufu-KO-LIGHT fibroblasts, Gli luciferase reporter luminescence;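 active = inhibition above about 55%, limit read from the data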
# NR2F2 inh = inhibitors of human COUP-TFII (NR2F2); P24468; HEK293T NGFI-A luciferase reporter, luminescence; inhibition, % at 8.6 µM; actives 0.7% (n = 370,000);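 active = inhibition above a per-plate cutoff, mean inhibition of test wells between control levels plus 3 SD, cut at about 38% in these data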;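 also: cells cotransfected with COUP-TFII expression vector driving the NGFI-A reporter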
# NR5A2 inv ag = suppresses constitutive activity of human LRH-1; O00482; HEK293T StAR-luciferase reporter, LRH-1 transfected, 24 h; inhibition, % at 3.6 µM; actives 0.13% (n = 360,000);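 active = inhibition above the mean inhibition of all tested compounds plus 3 SD, cut at about 73% in these data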
# Target sequence (O00482 whole entry, looked up): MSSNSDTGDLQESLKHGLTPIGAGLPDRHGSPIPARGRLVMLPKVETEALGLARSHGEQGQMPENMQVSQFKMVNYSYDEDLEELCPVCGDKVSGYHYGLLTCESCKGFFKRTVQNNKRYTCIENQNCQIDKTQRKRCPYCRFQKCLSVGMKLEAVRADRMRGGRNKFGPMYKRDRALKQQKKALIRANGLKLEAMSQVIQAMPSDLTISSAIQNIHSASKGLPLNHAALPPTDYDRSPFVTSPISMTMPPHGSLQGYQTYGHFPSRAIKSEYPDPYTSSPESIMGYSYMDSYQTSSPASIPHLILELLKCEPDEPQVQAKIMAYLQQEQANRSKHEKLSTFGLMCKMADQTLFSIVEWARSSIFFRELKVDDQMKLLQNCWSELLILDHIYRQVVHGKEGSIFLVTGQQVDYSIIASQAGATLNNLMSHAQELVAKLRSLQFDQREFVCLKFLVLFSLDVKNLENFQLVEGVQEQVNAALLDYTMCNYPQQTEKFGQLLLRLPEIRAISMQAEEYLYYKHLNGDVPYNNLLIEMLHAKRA
# NCOA2 inhibitor = human SRC2 (NCOA2) inhibition; Q15596; HEK293 GAL4-SRC2 luciferase reporter, luminescence; inhibition, % at 9 µM; actives 0.17% (n = 370,000);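 active = inhibition above the mean inhibition of all tested compounds plus 3 SD, set per campaign, cut at about 52% in these data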
# SRC1 inh = human NCOA1 inhibition | Q15788 | HEK293 GAL4-SRC1 luciferase reporter, luminescence | inhibition, % at 3.6 µM | actives 0.12% (n = 360,000);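 active = inhibition above the campaign mean plus 3 SD, with each screening campaign given its own cutoff, cut at about 60% in these data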
# Gli antag conf = Gli-SUFU antagonism confirmation, single concentration; Sufu-KO-LIGHT cells, Gli luciferase reporter, luminescence; inhibition, % at 5 µM; shares compounds with Gli-Sufu antag; actives 40% (n = 2,500);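 active = mean inhibition at 5 µM reaching about 45%, limit read from the data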
# SufuKO cytotox = counter-screen for Gli-SUFU antagonists: cytotoxicity; shares compounds with Gli-Sufu antag; Sufu-KO-LIGHT cells cytotoxicity, ATP luminescence; cytotoxicity, % at 5 µM; actives 32% (n = 2,500); AID 651994;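 active = mean cytotoxicity at 5 µM above about 25%, limit read from the data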;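 also: cells exposed to compound overnight for roughly 16 to 18 hours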
# Wnt3a counter = inhibits Wnt3a reporter, counter-screen for Gli-SUFU antagonists; inhibition, % at 6.25 µM; Wnt-LIGHT cells, Wnt3a-driven luciferase reporter, luminescence; shares compounds with Gli-Sufu antag; actives 20% (n = 2,500);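 active = mean inhibition above about 25%, limit read from the data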
# A number is an active result; i = inactive; nt = no result given; ! = not active in a repeat. In the library only some 1.3% were active in any assay of this set; here they are far more common.
SMILES,SRC3 inh,Gli-Sufu antag,NR2F2 inh,NR5A2 inv ag,NCOA2 inhibitor,SRC1 inh,Gli antag conf,SufuKO cytotox,Wnt3a counter
Clc1ccc(-n2cc(-c3ccc(Br)cc3)[n+]3c2CCCCC3)cc1,i,i,i,i,i,i,68,26,i
CC(C)CN(CC(C)C)c1nc(N)c(C#N)c(CC#N)c1C#N,i,89,i,i,i,i,i,i,i
FC(F)Sc1ccc(-n2c(-c3ccc(Cl)cc3)c[n+]3c2CCC3)cc1,i,i,i,i,i,i,i,i,i
Nc1nc(N)c2cc([N+](=O)[O-])ccc2n1,i,i,i,i,i,i,nt,nt,nt
CN(c1ccccc1C(N)=O)S(=O)(=O)c1ccccc1,i,i,i,i,i,i,i,i,i
COC(=O)[C@]12C[C@H](CC(=O)NCCCN3CCCC3=O)C(=O)N(Cc3ccc(Cl)cc3Cl)C1=C[C@H](COCc1ccccc1)O[C@@H]2C,nt,nt,i,nt,i,nt,nt,nt,nt
CCC(CC)CN1C(N(C)C)=NC[C@@H]1CC(C)C,i,56.1,i,i,i,i,50.6,i,i
COc1ccc(CNS(=O)(=O)/C=C/c2ccccc2CNC(=O)OC(C)(C)C)cc1,nt,nt,i,nt,i,nt,nt,nt,nt
Cc1cc(C(N)=O)c2ccccc2n1,i,i,i,i,i,i,nt,nt,nt
C(#Cc1ccccc1)C[N+]1(CC#Cc2cccc3ccccc23)CCCC1,i,81.5,i,i,i,i,82.7,i,i
COc1ccc(OCC(C)CN2CCC(C(O)(c3ccccc3)c3ccccc3)CC2)cc1 (stereo unspecified),nt,nt,i,nt,i,nt,nt,nt,nt
CC(NCc1ccco1)C(=O)N1CCOCC1 (stereo unspecified),nt,nt,i,nt,i,nt,nt,nt,nt
Cc1ccc(-c2nc(NCCN(C)C)c3ccccc3n2)cc1,i,i,i,i,i,i,nt,nt,nt
COc1ccccc1NC(=O)CN(c1ccccc1)S(=O)(=O)c1ccccc1,i,i,i,i,i,i,i,i,i
C/C(=N\NC(=O)C1COc2ccccc2O1)c1ccc(C)o1 (stereo unspecified),i,i,i,i,i,i,nt,nt,nt
COc1ccc(C)cc1NS(=O)(=O)c1ccc(-c2cnc(C3CC3)o2)cc1,i,66,i,i,i,i,62,66,i
CCCCCCCCN1CCS(=O)(=O)N(Cc2ccc(OC)cc2)C(C(=O)OC)C1 (stereo unspecified),nt,nt,i,nt,i,nt,nt,nt,nt
CN(C)/C=C1/NC(=S)NC1=O,i,63,i,i,i,i,i,i,i
CCc1ccc(CNC(=O)CCCC(=O)n2nc(C)c3ccccc32)cc1,i,57,i,i,i,i,i,i,i
COc1ccc(NC(=O)c2ccc(CNc3c(NC4CCCCC4)c(=O)c3=O)cc2)cc1OC,i,59.3!,i,i,i,i,i,i,i
COc1ccc(C(=O)C2(C(=O)NCCO)CC(c3ccccn3)=NO2)cc1 (stereo unspecified),nt,nt,i,nt,i,nt,nt,nt,nt
CCOCC(=O)Nc1cc([N+](=O)[O-])ccc1C,i,91,i,i,i,i,i,i,i
Cc1cn2c(-c3ccncc3)nnc2s1,i,i,i,i,i,i,i,i,i
COc1cccc(C=NNC(=O)C(C)SC(C)C(=O)NN=Cc2cccc(OC)c2)c1 (stereo unspecified),i,i,i,i,i,i,i,i,i
CC(CCN1CCC(C(O)(c2ccccc2)c2ccccc2)CC1)Oc1ccccc1C#N (stereo unspecified),nt,nt,i,nt,i,nt,nt,nt,nt
SMILES,SRC3 inh,Gli-Sufu antag,NR2F2 inh,NR5A2 inv ag,NCOA2 inhibitor,SRC1 inh,Gli antag conf,SufuKO cytotox,Wnt3a counter
Cc1ccc(-n2c(-c3ccc(Cl)cc3)c[n+]3c2CCC3)cc1,i,76,i,i,i,i,77,37,i
Cc1ccc(NC(=S)Nc2ccc(OC(F)F)c(Cl)c2)cc1Cl,i,56.1,i,i,i,i,i,i,i
CC(C)C[C@H]1COc2cccc(F)c2S(=O)(=O)N1Cc1cn(CCC2OCCO2)nn1,nt,nt,i,nt,i,nt,nt,nt,nt
Cc1cc(C(=O)COC(=O)c2cccc(S(=O)(=O)N(C)C)c2)c(C)n1CC1CCCO1 (stereo unspecified),i,i,i,i,i,i,nt,nt,nt
CCN(CC)S(=O)(=O)c1cccc(C(=O)N/N=C/c2cccc(O)c2O)c1,i,71,i,i,i,i,51,48,36
O=C(c1cccc(Oc2ccccc2)c1)N1CCC(Oc2cccnc2)CC1,nt,nt,i,nt,i,nt,nt,nt,nt
CCOC(=O)C1=NOC(C(=O)NCc2ccccc2)(C(=O)c2ccc(OC)cc2)C1 (stereo unspecified),nt,nt,i,nt,i,nt,nt,nt,nt
O=C(NCc1cc2ccccc2[nH]1)C1CCC(=O)N(CCCN2CCCC2=O)C1 (stereo unspecified),i,59,i,i,i,i,i,i,i
CCN(CC)c1ccc(CNc2nc3ccccc3n2CCN2CCOCC2)cc1,i,i,i,i,i,i,i,i,i
Cc1nc2ccccc2c(N)c1C(=O)/C=C/c1ccccc1,i,61,i,i,i,i,i,i,i
CCN1C(=O)/C(=C\N(C)C)NC1=S,i,i,i,i,i,i,nt,nt,nt
CN(CCCOC(=O)c1occ2ccccc12)C1CN(Cc2cn(Cc3ccccc3Cl)nn2)S(=O)(=O)C1 (stereo unspecified),nt,nt,i,nt,i,nt,nt,nt,nt
CCCC1CCC2(CCCN2CCOC(=O)Nc2ccc(Br)cc2)CC1 (stereo unspecified),nt,nt,i,nt,nt,nt,nt,nt,nt
FC(F)(F)c1nc(-c2ccncc2)ncc1-c1nnnn1-c1ccccc1,i,i,i,i,i,i,nt,nt,nt
C=CCN(Cc1ccc2c(c1)OCO2)C(C#CCCCC)C(C)C (stereo unspecified),nt,nt,i,nt,nt,nt,nt,nt,nt
O=[N+]([O-])c1ccc(NN=Cc2ccc(O)cc2O)nc1,i,i,i,i,i,i,nt,nt,nt
Cc1ccc(-c2cn(-c3ccc(OC(F)F)cc3)c3[n+]2CCCCC3)cc1,i,83,i,i,i,i,86,41,i
O=C(CN1CCc2onc(-c3ccc(-n4cc(COc5ccc([N+](=O)[O-])cc5)nn4)cc3)c2C1=O)N1CCOCC1,nt,nt,i,nt,i,nt,nt,nt,nt
Oc1ccccc1-c1cc(-c2cccc(F)c2)n[nH]1,i,i,i,i,i,i,nt,nt,nt
Cc1cccc(C(=O)Nc2nc3ncccn3c2-c2ccc(F)c(F)c2)c1,nt,nt,i,nt,i,nt,nt,nt,nt
CN(C)S(=O)(=O)c1ccc2nc(COCc3nc4ccc(S(=O)(=O)N(C)C)cc4[nH]3)[nH]c2c1,nt,nt,i,nt,nt,nt,nt,nt,nt
COc1ccc(-c2cc(C(F)(F)F)n3ncc(C(=O)N4CCCCC4c4cccnc4)c3n2)cc1 (stereo unspecified),i,i,i,i,i,i,i,i,i
COc1ccc2[nH]c(=O)c(CN(Cc3ccco3)C(=O)c3ccccc3)cc2c1,i,95.0,i,i,i,i,i,i,i
NNC(=O)c1cc(-c2cccs2)nc2ccccc12,i,i,i,i,i,i,nt,nt,nt
